# Screening data (PubChem)
# IP6K1 inh: Primary qHTS assay for small molecule inhibitors of Inositol hexaphosphate kinase 1 (IP6K1) | IP6K1 kinase, ADP-Glo luminescence, 2 h; stronger effect = lower value | 140,000 tested, 0.81% active | activity change, % (series mostly up to about 58 µM) | AID 1645851, 2021; in the data active = activity change below about -25%; also: % is scaled to controls: 0 for no effect and ±100 for the full control effect
#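 ADP-Glo luminescence measures ADP made by human IP6K1 during a 2 h RT reaction with ATP/IP6 (mix at 1.3 mM/130 uM); top library doses 57.5 and 19.1 uM final.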
# KDM5B inh: Primary screen for KDM5B Histone Demethylases FDH-coupled qHTS; Lysine-specific demethylase 5B (Homo sapiens), Q9UGL1; KDM5B demethylase, FDH-coupled NADH fluorescence (FDH is formaldehyde dehydrogenase); Potency, µM (highest dose often 57.7 µM), hits mostly inhibitors; 220,000 tested, 2.6% active; active = well fitted inhibition curve with a large enough effect; inconclusive = small, poorly fitted or top-dose-only effect; inactive = no such curve, though single readings can be large or run the other way; also: potency is read from the fitted curve at half-maximal effect; 0% is about no effect; nearly all actives have a fitted effect of over 70% in size
# Target sequence (Q9UGL1 whole entry, looked up): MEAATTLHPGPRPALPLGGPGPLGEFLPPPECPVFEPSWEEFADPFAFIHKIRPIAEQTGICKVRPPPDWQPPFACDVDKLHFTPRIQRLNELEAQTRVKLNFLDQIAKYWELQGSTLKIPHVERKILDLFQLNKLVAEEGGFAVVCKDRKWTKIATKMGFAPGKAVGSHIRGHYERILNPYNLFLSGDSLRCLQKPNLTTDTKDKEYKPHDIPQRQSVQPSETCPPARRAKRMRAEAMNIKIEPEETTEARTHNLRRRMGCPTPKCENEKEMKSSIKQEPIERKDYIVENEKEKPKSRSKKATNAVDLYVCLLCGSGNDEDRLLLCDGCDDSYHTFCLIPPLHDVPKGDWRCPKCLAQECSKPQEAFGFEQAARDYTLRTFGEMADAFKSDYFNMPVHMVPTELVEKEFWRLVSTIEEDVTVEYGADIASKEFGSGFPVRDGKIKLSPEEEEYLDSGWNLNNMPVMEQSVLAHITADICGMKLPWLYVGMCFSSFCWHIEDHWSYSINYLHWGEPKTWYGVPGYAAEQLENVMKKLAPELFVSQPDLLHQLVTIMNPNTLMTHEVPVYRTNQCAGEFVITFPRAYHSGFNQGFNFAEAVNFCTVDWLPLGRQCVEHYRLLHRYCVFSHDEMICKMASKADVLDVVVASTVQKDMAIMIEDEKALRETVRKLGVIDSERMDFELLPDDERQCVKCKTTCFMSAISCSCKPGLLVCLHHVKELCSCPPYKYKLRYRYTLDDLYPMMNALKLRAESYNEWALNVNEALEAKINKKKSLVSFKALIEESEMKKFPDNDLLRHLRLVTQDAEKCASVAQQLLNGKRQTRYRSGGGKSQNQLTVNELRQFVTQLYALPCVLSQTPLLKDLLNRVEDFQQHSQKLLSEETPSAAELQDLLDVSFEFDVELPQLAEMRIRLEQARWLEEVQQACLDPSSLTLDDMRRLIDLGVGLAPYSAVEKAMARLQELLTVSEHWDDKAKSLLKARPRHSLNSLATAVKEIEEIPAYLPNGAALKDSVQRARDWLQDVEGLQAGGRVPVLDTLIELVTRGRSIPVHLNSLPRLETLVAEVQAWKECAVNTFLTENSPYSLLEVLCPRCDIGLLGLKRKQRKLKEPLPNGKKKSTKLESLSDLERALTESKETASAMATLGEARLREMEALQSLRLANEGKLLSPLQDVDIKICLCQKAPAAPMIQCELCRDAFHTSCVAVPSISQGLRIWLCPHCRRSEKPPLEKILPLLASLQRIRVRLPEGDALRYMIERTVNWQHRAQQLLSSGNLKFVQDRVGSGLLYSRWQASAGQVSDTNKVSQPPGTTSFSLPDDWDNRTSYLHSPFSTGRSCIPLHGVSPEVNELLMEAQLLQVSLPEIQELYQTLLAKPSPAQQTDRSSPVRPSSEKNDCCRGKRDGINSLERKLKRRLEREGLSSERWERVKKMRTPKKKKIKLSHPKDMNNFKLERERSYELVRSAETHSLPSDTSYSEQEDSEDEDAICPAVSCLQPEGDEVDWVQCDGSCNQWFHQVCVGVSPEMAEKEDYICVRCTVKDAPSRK
#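 Compound dilutions met 200 nM (final) KDM5BΔAP for 10 min at room temperature before substrate addition. The substrate mix held 12.5 µM H3K4me3 with cofactors 25 µM α-ketoglutarate and 50 µM Fe²⁺. NADH signal gain over 30 min defined activity.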
# * marks the source's active call; other numbers are inactive results; i = inactive; ? = inconclusive; . = not tested or not shown. A selection: hits, their analogues and other compounds. The true share with any hit is near 2.8%.
SMILES,IP6K1 inh,KDM5B inh
Cc1cnc(CCNC(=O)c2ccc(C#N)cc2)n1C1CCCC1,-6.9,i
Cc1cccc(CN2CC[C@@H]3OCC(=O)N(Cc4ccccc4)[C@H]3CC2)c1,-1.3,?
O=C(CCC1CCCN(S(=O)(=O)c2ccccc2F)C1)NCCN1CCOCC1 (stereo unspecified),3.1,20µM*
O=C(CC1CCCCC1)NCc1nnc2cc(-c3nc(C4CC4)no3)ccn12,32.1,14.1µM*
O=C(Nc1ccc(CN2CCOC2=O)cc1)N1CCCC1,.,i
COc1cccc(C(=O)NCC2Cn3cccc3C(=O)N2C)c1 (stereo unspecified),9.4,i
Cc1ccccc1N(CC(=O)NCCN1CCOCC1)S(=O)(=O)c1ccccc1,.,i
Cc1nn2c(c1-c1ccccc1Oc1ccccc1)N(Cc1ccc(C(=O)O)cc1)CCC2,5.1,35.5µM*
O=C(COc1ccccc1Cl)OCC(=O)c1ccc(-c2ccccc2)cc1,.,i
Cc1csc(NC(=O)c2cnc3c(c2)N(C(=O)Cc2ccc(C(C)C)cc2)CCC3)n1,2.1,31.6µM*
COc1ccc(C(=O)N[C@H]2COC[C@H]2Cc2cc(C)no2)c(F)c1F,1.4,?
COCc1ccc2c(c1)c(OC(C)(C)C(=O)Nc1cc(C)nn1C)nn2CCC(C)C,5.2,?
Cc1nn(-c2ccccc2)c2c1C(C(C)C)N(C1CCN(C(=O)Nc3ccc(Cl)cc3)C1)C2=O (stereo unspecified),16.7,.
Cc1cc(CNC(=O)c2cc(-c3ccc(CO)cc3)cc3c2OCCN3C)no1,-15.0,31.6µM*
COC(=O)c1sccc1S(=O)(=O)Oc1ccc2c(C(F)(F)F)cc(=O)oc2c1,.,i
O=C(c1noc(-c2ccc(F)cc2)n1)N1CCN(c2ccccc2F)CC1,1.2,31.6µM*
CCOC(=O)c1ccc(Oc2coc3cc(OC(=O)N(CC)CC)ccc3c2=O)cc1,.,i
Cc1nc(-c2ccc(OC3CCN(C(=O)CCc4nc5ccccc5[nH]4)C3)cc2)no1 (stereo unspecified),-3.5,i
COc1cccc(NC(=O)Cn2c(N3CCc4ccccc4C3)nc(C)cc2=O)c1,8.9,11.2µM*
CCc1c(C)sc(NC(=O)CCC(=O)O)c1C(=O)NC1CC1,.,i
Cc1ccc(-c2noc([C@@H]3Cc4nc[nH]c4CN3CC3CCCCC3)n2)cc1,-13.9,?
Cc1noc(C)c1-c1cc(-c2ccccc2)cn2cncc12,-12.8,?
COc1ccc(-c2cc(N3CCCC(NC(=O)c4cccc5[nH]ccc45)C3)n[nH]2)cc1 (stereo unspecified),2.1,25.1µM*
CC(C)c1ccc(CN2CC[C@@H]3OCC(=O)N(Cc4ccccc4)[C@H]3CC2)cc1,-3.9,?
O=C(NCCCc1ccccc1)c1nc2sccn2c1-c1ccc(F)cc1,-2.0,.
SMILES,IP6K1 inh,KDM5B inh
O=C(c1ccc2cc[nH]c2c1)N1C[C@@H](CO)[C@H](c2ccccn2)C1,-2.0,?
O=C(NCc1nnc2ccc(-c3ccccc3)nn12)c1cccc(Cl)c1,5.7,?
O=C(c1ccc(-c2ccco2)cc1)N1CCOC(c2ccccc2)C1 (stereo unspecified),7.4,28.2µM*
O=C(NCC1CCCO1)c1cc(-c2ccccc2F)cc2c1OCCN2Cc1cccnc1 (stereo unspecified),-14.6,20µM*
COc1cccc(-c2nc(N3CCOCC3)cc3c2CN(CC2CC2)C3=O)c1OC,0.4,35.5µM*
COC(=O)CNC(=O)c1nc(-c2cccc(C(F)(F)F)c2)c2ccccn12,11.2,14.1µM*
Cc1cccc(NC(=O)NC(=O)CN(C)Cc2ccccc2)c1C,.,i
Cn1ccc2ccc(C(=O)N3CCN(CCOc4ccccc4)CC3)cc21,-4.2,28.2µM*
FC(F)Oc1cc(Cl)ccc1C1CC(c2ccc(Br)cc2)n2c(nc3ccccc32)N1 (stereo unspecified),.,i
COc1cc(F)ccc1-c1cc(C(=O)NCCc2cnc[nH]2)c2c(c1)N(C)CCO2,-17.8,39.8µM*
O=C(c1ccccc1)N1CCN(C(=O)c2ccc3c(c2)OCO3)CC1,.,i
O=C(NCC1CCCCCC1)[C@@H]1CCCN1c1nccc(Nc2ccccc2Cl)n1,-1.5,.
O=C(COC(=O)c1cc2ccccc2[nH]1)NC1CCCCCCC1,.,i
O=C(Cc1c(Cl)cccc1Cl)Oc1ccc(OCc2ccccc2)cc1,.,i
CN1C(=O)c2cccn2CC1CNC(=O)c1ccoc1 (stereo unspecified),16.8,i
CCNc1c(NC(=O)NCc2ccc(F)cc2)c(=O)oc2ccccc12,.,i
COc1ccc(N(C)C(=O)Cc2noc3ccccc23)c(OC)c1,.,i
O=C(O)C(CO)NS(=O)(=O)c1ccc(Br)cc1 (stereo unspecified),.,i
CCOc1ccc2nc(SCc3cccc(-c4ccccc4)c3C)sc2c1,.,i
O=C1C2CCCN2C(=O)N1Cc1coc(-c2cccc(Cl)c2)n1 (stereo unspecified),.,i
